Results taken from PubChem BioAssay AID1259421 (Broad Institute, 2018).
Several values for one entry are separate records, joined by “and”; a condition that tells them apart may be missing. Equal values may be shown once. The campaign covered roughly 6,400 compounds. About 610 (9.5%) were called active. Rule as the data show it: active = activity change below about -70%; inconclusive = no clear call, values can overlap the other calls; inactive = above that. The full list was thinned out, with actives kept by preference.

Assay: T. gondii ME49Luc in HeLa cells, luciferase assay, 72 h, no IFN-y (AID 1259421)
Details: active compounds read low, concentration not given here

| SMILES | activity change, negative = inhibition |
| --- | --- |
| Nc1ncnc2c1c(-c1cnc3[nH]ccc3c1)nn2C1CCCC1 | -82.4% (active) |
| O=C(Nc1ccc(O)cc1)c1ccccc1O | 30.3% (inactive) |
| O=c1[nH]c2cc(Cl)c(Cl)cc2[nH]c1=O | -86.2% (active) |
| C=CCn1c(=O)n(C2OC(CO)C(O)C2O)c2nc(N)[nH]c(=O)c21 (configuration not stated) | 0.162% (inactive) |
| Nc1nc(Nc2ccc3c(c2)CC[C@@H](N2CCCC2)CC3)nn1-c1cc2c(nn1)-c1ccccc1CCC2 | -85.1% (active) |
| CC(=O)N(C)C1(c2ccccc2)CCN(CCC[C@]2(c3ccc(Cl)c(Cl)c3)CCCN(C(=O)c3ccccc3)C2)CC1 | -7.4% (inactive) |
| O=C(NC1CCOCC1)c1ccc(-c2cc(-c3cn[nH]c3-c3ccccn3)ccn2)cc1 | -1.45% (inactive) |
| CCC(CC)(CC(=O)Nc1cccc(/C=C/c2nc(C3CCC3)cs2)c1)C(=O)O | 41.5% (inactive) |
| O=C(O)CCc1c(C(=O)O)[nH]c2cc(Cl)cc(Cl)c12 | 12.5% (inactive) |
| CCC(=O)O[C@]1(C(=O)CO)CC[C@H]2[C@@H]3CCC4=CC(=O)CC[C@]4(C)[C@H]3CC[C@@]21C | -9.17% (inactive) |
| CCCCCCCCCCCCCCCCn1cc[n+](Cc2ccccc2)c1C | -85.6% (active) |
| CCN(CC)CCNC(=O)c1ccc(I)cc1 | 11.1% (inactive) |
| O=C(O)C1(Cc2cccc(Nc3nccs3)n2)CCC(Oc2cccc(Cl)c2F)CC1 (configuration not stated) | -34% (inactive) |
| COc1ccc(C(=O)Nc2c(Cl)cncc2Cl)cc1OC1CCCC1 | 3.75% (inactive) |
| OC[C@H]1O[C@@H](n2cnc3c(NCc4ccco4)ncnc32)[C@H](O)[C@@H]1O | -71.9% (active) |
| COC1C=COC2(C)Oc3c(C)c(O)c4c(c3C2=O)C2(C=C(NC(=O)/C(C)=C\C=C/C(C)C(O)C(C)C(O)C(C)C(OC(C)=O)C1C)C4=O)OCC(=O)O2 (configuration not stated) | -2.28% (inactive) |
| O=c1[nH]c(=O)n([C@H]2C[C@H](O)[C@@H](CO)O2)cc1C(F)(F)F | -19.7% (inactive) and 1.85% (inactive) |
| C=C[C@H]1CN2CC[C@H]1C[C@@H]2[C@H](O)c1ccnc2ccc(OC)cc12 | -4.38% (inactive) |
| C[C@H]1OC(O)[C@H](O)[C@H](O)[C@H]1O (some centres not stated) | -0.633% (inactive) |
| O=C(O)c1ccc(NC2OC(CO)C(O)C(O)C2O)cc1 (configuration not stated) | 4.39% (inactive) |
| Oc1cc(O)c2c(c1)O[C@H](c1ccc(O)c(O)c1)[C@H](O)[C@H]2c1c(O)cc(O)c2c1O[C@H](c1ccc(O)c(O)c1)[C@@H](O)C2 | -71.6% (active) |
| C[C@]12C=CC(=O)C=C1CCC1C3C[C@@H](O)[C@](O)(C(=O)CO)[C@@]3(C)C[C@H](O)[C@@]12F (some centres not stated) | -10.6% (inactive) |
| CS(=O)(=O)c1ccc(-c2cnc(N)c(C(=O)Nc3ccccc3)n2)cc1 | -81.9% (active) |
| Oc1ccc(-c2nc3cc(O)cc(Br)c3o2)cc1 | -55.9% (inactive) |
| CC(=O)[C@@]12OC(C)(c3ccccc3)O[C@@H]1C[C@H]1[C@@H]3CCC4=CC(=O)CC[C@]4(C)[C@H]3CC[C@@]12C (some centres not stated) | -52.9% (inactive) |
| Nc1ncnc2c1ncn2C1OC(COP(=O)(O)O)C(O)C1O (configuration not stated) (tested in a mixture with another compound) | 1.1% (inactive) |

| SMILES | activity change, negative = inhibition |
| --- | --- |
| NC(COCc1ccccc1)C(=O)O (configuration not stated) | 2.58% (inactive) |
| CC(=O)N[C@@H](C=O)[C@@H](O)[C@H](O)[C@H](O)CO | 11.9% (inactive) |
| COc1ncnc(N)c1OC | 8.31% (inactive) |
| Cc1ccc(C(=O)Nc2ccc(CN3CCN(C)CC3)c(C(F)(F)F)c2)cc1C#Cc1cnc2cccnn12 | -83% (active) |
| CC1(C)O[C@@H]2CC3C4C[C@H](F)C5=CC(=O)C=C[C@]5(C)[C@@]4(F)[C@@H](O)C[C@]3(C)[C@]2(C(=O)CO)O1 (some centres not stated) | -11.6% (inactive) |
| Cn1cc(-c2cnc3ccc4ccc(CS(=O)(=O)NCc5ccccn5)cc4c(=O)c3c2)cn1 | -4.03% (inactive) |
| COc1ccc2c(c1)c1c3n2CCN(C)C3=NCC1 | 14.7% (inactive) |
| O=C(CCCCCCNC(=O)c1cnc(N(c2ccccc2)c2ccccc2)nc1)NO | -10.9% (inactive) |
| CN(C)C(=N)N=C(N)N | 11% (inactive) and -0.508% (inactive) |
| O=C(O)c1cc(=O)c2ccccc2[nH]1 | 7.07% (inactive) |
| CC(=O)O[C@H]1CC[C@@]2(C)C(C[C@@H](OC(C)=O)[C@@]3(C)C4=CC(=O)O[C@@H](c5ccoc5)[C@]4(C)CCC23)C1(C)C (some centres not stated) | 15% (inactive) |
| C#Cc1cccc(Nc2ncnc3cc(OCCOC)c(OCCOC)cc23)c1 | -1.64% (inactive) and -10.5% (inactive) |
| CC(C)(C)c1cc(O)c(C(C)(C)C)cc1O | 7.89% (inactive) |
| CC(C)[C@H](N)C(=O)OCCOCn1cnc2c(=O)[nH]c(N)nc21 | 9.53% (inactive) and 3.52% (inactive) |
| Cc1oc2nc3c(c(NC(=O)CN4CCCC4=O)c2c1C)CCCC3 | 1.4% (inactive) |
| CC1OC(OCC2OC(Oc3c(-c4ccc(O)c(O)c4)oc4cc(O)cc(O)c4c3=O)C(O)C(O)C2O)C(O)C(O)C1O (configuration not stated) | -9.9% (inactive) |
| CCOC(=O)[C@@H](N)CCC(=O)N[C@@H](CSCc1ccccc1)C(=O)N[C@@H](C(=O)OCC)c1ccccc1 | -2.09% (inactive) |
| O=C(NCCc1ccc(O)c(O)c1)C12CC3CC(CC(C3)C1)C2 | 1.2% (inactive) |
| COc1cc(NS(C)(=O)=O)ccc1Nc1c2ccccc2nc2ccccc12 | -35.3% (inactive) and -53.5% (inactive) |
| CCN(CC)CCC(=O)N1c2ccccc2Sc2ccc(Cl)cc21 | 17.9% (inactive) |
| CC(C)C[C@@H](C(=O)N[C@H](C(=O)OC1CCCC1)c1ccccc1)[C@H](O)C(=O)NO | -91.3% (active) |
| COc1ccc(NC(=O)c2cc(OCCCN(C)C)nn2Cc2ccccc2)cc1 | 3.25% (inactive) and 7.86% (inactive) |
| C=C[C@@H](C1=CC(=O)C(OC)=C(OC)C1=O)c1ccccc1 | -1.89% (inactive) |
| Nc1ncnc2c1ncn2[C@@H]1O[C@H](COP(=O)(O)OP(=O)(O)OP(=O)(O)OP(=O)(O)OC[C@H]2O[C@@H](n3cnc4c(N)ncnc43)C(O)C2O)C(O)C1O (some centres not stated) | -3.47% (inactive) |
| NCCc1ccn[nH]1 | 7.65% (inactive) |
| CCCCCCCCCCC(CO)CCCCCCCC (configuration not stated) | 7.89% (inactive) |
